Compounds with a hit are over-represented: about 2.3% of the library has one in this group of screens.
WRN helicase inh-1 – qHTS for Inhibitors of WRN Helicase. actives 0.46% (n = 360,000). WRN helicase unwinding, fluorescent forked duplex, kinetic. Potency, µM (top dose mostly 114 µM), without a hit: at the highest dose activity change, negative = inhibition, usual class: inhibitors. AID 651768, 2012; further: on the % scale 0 is the no-effect control and ±100 the full control effect; nearly all actives have a fitted effect of over 55% in size
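Kinetic red-fluorescence monitoring (525/598 nm) tracks WRN helicase activity after 100 nM fluorophore-quencher forked duplex and 2 mM ATP are added to 20 nM enzyme pretreated 15 min at room temperature with compound.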
POLI inh – qHTS for Inhibitors of Polymerase Iota. actives 1% (n = 390,000). AID 588590, 2011. Potency, µM (doses to about 115 µM), inactives show top-dose activity, negative = inhibition, actives largely listed as inhibitors. Pol iota fluorescent replication assay, 10 min. DNA polymerase iota (Homo sapiens), Q9UNA4
Target sequence (Q9UNA4 whole entry, looked up): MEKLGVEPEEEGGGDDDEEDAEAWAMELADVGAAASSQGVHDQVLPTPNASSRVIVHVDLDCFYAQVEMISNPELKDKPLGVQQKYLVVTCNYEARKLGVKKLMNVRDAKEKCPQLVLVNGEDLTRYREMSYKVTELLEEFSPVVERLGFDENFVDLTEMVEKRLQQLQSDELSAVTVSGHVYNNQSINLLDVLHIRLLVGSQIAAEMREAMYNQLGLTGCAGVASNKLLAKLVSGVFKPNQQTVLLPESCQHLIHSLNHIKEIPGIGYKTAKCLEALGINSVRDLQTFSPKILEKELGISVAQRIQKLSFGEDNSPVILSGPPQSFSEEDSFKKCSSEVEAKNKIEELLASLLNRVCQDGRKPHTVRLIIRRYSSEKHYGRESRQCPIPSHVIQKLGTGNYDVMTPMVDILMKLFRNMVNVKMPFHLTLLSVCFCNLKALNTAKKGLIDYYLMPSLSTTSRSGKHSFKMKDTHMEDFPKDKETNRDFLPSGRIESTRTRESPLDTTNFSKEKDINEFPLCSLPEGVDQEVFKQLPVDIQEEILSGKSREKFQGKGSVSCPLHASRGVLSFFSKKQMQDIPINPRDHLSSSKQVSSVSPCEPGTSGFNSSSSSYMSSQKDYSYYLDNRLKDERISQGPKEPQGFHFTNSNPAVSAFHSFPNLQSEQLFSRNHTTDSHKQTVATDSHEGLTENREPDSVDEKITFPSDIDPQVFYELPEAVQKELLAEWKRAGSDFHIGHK
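Pol iota at 10 nM preincubated 15 min with compounds at room temperature; reaction started with fluorescent substrate, 50 nM final. Fluorescence read kinetically at 0 and 10 min; buffer-only wells as negative control.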
POLB inh – qHTS Assay for Inhibitors of DNA Polymerase Beta | actives 1.3% (n = 340,000) | Potency, µM (top dose mostly 114 µM), inactives show at the highest dose activity change, negative = inhibition, hits mostly inhibitors | Pol beta primer extension/strand displacement, fluorescence kinetic; further: on the % scale 0 is the no-effect control and ±100 the full control effect
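Preincubation: enzyme (10 nM) with compound, 15 min, RT. Reaction: substrate added to 50 nM final. Reads: 0 and 10 min. Analysis: normalized, Hill fit.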
Pol eta inh-1 – qHTS for Inhibitors of Polymerase Eta; DNA polymerase eta (Homo sapiens), Q9Y253; recombinant Pol eta, fluorescent DNA replication assay; Potency, µM (series often up to 114 µM), without a hit: at the top dose activity change, negative = inhibition, most hits filed as inhibitors; actives 1.2% (n = 390,000); further: on the % scale 0 is the no-effect control and ±100 the full control effect
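Pol eta at 10 nM preincubated with compounds 15 min at room temperature; reaction started with fluorescent substrate (50 nM final) and read kinetically at 0 and 10 min.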
Pol kappa inh-1 – qHTS for Inhibitors of Polymerase Kappa; purified Pol kappa, fluorescent DNA synthesis assay, 10 min; AID 588579, 2011; Potency, µM (doses to about 107 µM), without a hit: top-dose activity, negative = inhibition, hits mostly inhibitors; DNA polymerase kappa (Homo sapiens), Q9UBT6; actives 0.53% (n = 400,000); further: on the % scale 0 is the no-effect control and ±100 the full control effect
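Kinetic fluorescence screen: compound preincubated 15 min RT with 10 nM enzyme; 50 nM substrate (final) initiates; reads at 0/10 min.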
PGK validate – qHTS for inhibitors of Phosphogylcerate Kinase: Hit Validation Screen | shares compounds with Pol kappa inh-1 | AID 686980, 2013 | Potency, µM (titrated, usually from 57.5 µM), without a hit: top-dose activity change, negative = inhibition, hits mostly inhibitors | actives 79% (n = 500) | TbPGK coupled GAPDH assay, Kinase-Glo luminescence; further: on the % scale 0 is the no-effect control and ±100 the full control effect; nearly all actives have a fitted effect of over 65% in size
Pol iota confirm – qHTS for Inhibitors of Polymerase Iota: Confirmatory Assay for Cherry-picked Compounds; Potency, µM, most hits filed as inhibitors; AID 720496, 2013; shares compounds with Pol kappa inh-1; actives 77% (n = 1,500); Pol iota primer extension, TAMRA/BHQ fluorescence
Pol kappa inh-2 – qHTS for Inhibitors of Polymerase Kappa: Confirmatory Assay for Cherry-picked Compounds; purified Pol-kappa, fluorescent strand-displacement substrate; actives 76% (n = 920); Potency, µM, usual class: inhibitors; shares compounds with Pol eta inh-1
Pol eta inh-2 – qHTS for Inhibitors of Polymerase Eta: Confirmatory Assay for Cherry-picked Compounds. shares compounds with Pol eta inh-1. Pol eta primer extension, TAMRA/BHQ fluorescence, 10 min. Potency, µM, usual class: inhibitors. actives 64% (n = 2,600). AID 720502, 2013
WRN helicase inh-2 – qHTS for Inhibitors of WRN Helicase: Confirmatory Assay for Cherry-picked Compounds; shares compounds with WRN helicase inh-1; WRN helicase DNA unwinding, fluorescence kinetic; Potency, µM (highest dose often 57.1 µM), inactives show top-dose activity, negative = inhibition, most hits filed as inhibitors; actives 63% (n = 610); further: nearly all actives have a fitted effect of over 65% in size
TO displacement – qHTS for Inhibitors of WRN Helicase: Thiazole Orange DNA Binding Counterscreen. shares compounds with WRN helicase inh-1. thiazole orange DNA binding displacement, fluorescence. Potency, µM (series often up to 57.1 µM), for inactives: top-dose activity change, negative = inhibition, hits mostly inhibitors. actives 10% (n = 610);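 further: drop in dye fluorescence marks compound binding to DNA; on the % scale 0 is the no-effect control and ±100 the full control effect; nearly all actives have a fitted effect of over 60% in size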
BLM counter – qHTS for Inhibitors of WRN Helicase: BLM Helicase Counterscreen for WRN Inhibitors; shares compounds with WRN helicase inh-1; Recombinant BLM helicase DNA unwinding, red fluorescence; Potency, µM (top dose mostly 57.1 µM), for the others: top-dose activity change, negative = inhibition, most hits filed as inhibitors; actives 60% (n = 610); further: nearly all actives have a fitted effect of over 60% in size
An asterisk follows results filed as active; i = inactive; ? = inconclusive; . = no result shown; ! = not confirmed by another sample; [ ] = remark or other dose. The call rests on the fitted dose curve; in most records, active means well fitted curve in the direction sought with a large enough effect; inconclusive means small, poorly fitted or top-dose-only effect, or another doubt; inactive means no such curve, though single readings can be large; an effect the other way counts as inactive or inconclusive. Potency means the concentration at half of the fitted maximal effect.

SMILES | WRN helicase inh-1 | POLI inh | POLB inh | Pol eta inh-1 | Pol kappa inh-1 | Pol iota confirm | Pol eta inh-2 | WRN helicase inh-2 | TO displacement | BLM counter | others
Cc1ccc(C)n1/N=C1/NC(=O)CS1 | 16µM* | 2.5µM* | 18µM* | 2.2µM* | 10µM* | 42* | 30* | 24µM* | -9% | 5.4µM* | PGK validate=?
CCOC(=O)c1cnn2c(N)c(C#N)cnc12 | 5% | -7% | -7% | 2% | -4% | . | . | . | . | .
CCN(c1ccc(NC(=O)CCc2nc3sc4c(c3c(=O)[nH]2)CCCC4)cc1)C(C)C | -1% | ? | . | ? | -6% | . | . | . | . | .
N#Cc1c(C(F)(F)F)cc(-c2cccs2)nc1SCC(=O)Nc1ccc(Cl)cc1 | . | 10% | 23% | -15% | -11% | . | . | . | . | .
COc1ccccc1CNC(=O)COC(=O)c1cc(-c2ccco2)nc2ccccc12 | 35µM* | 7.1µM* | 5µM* | 14µM* | 22µM* | 21* | 24* | 19µM* | ? | 17µM* | Pol kappa inh-2=15*
COc1cc(/C=C2/C(=O)NN(c3ccc(Cl)cc3)C2=O)cc(OC)c1O | -26% | ? | -25% | -5% | -7% | . | . | . | . | .
CCn1cc(C(=O)NCCCOC(C)C)c(=O)c2cc(S(=O)(=O)N3CCc4ccccc4C3)ccc21 | . | 28% | 2% | -15% | 6% | . | . | . | . | .
COc1cc(Nc2ncc3c(n2)CCN(Cc2cc(F)cc(F)c2)C3)cc(OC)c1 | . | -10% | 3% | . | -6%[60.1 µM] | . | . | . | . | .
O=C1/C(=C/c2ccco2)SC(=S)N1c1cccnc1 | 13µM* | ? | 1.6µM* | 2.8µM* | 8.9µM* | 3.8* | 5.4* | 22µM* | -22% | 8.6µM* | PGK validate=3.3µM*;Pol kappa inh-2=4.7*
O=C(N/N=C/c1ccc(-c2ccc(S(=O)(=O)Nc3ncccn3)cc2)o1)c1cc2ccccc2cc1O | 8.9µM* | 1.3µM* | 13µM* | 0.89µM* | 4.5µM* | 17* | 4.8* | 6.8µM* | ? | 15µM* | PGK validate=?;Pol kappa inh-2=3.8*
CCCN(C(=O)COc1cc(=O)n(CC)c2ccccc12)c1ccc(C(C)C)cc1 | . | -11% | 5% | -14% | -6% | . | . | . | . | .
Cc1cc(C)c(S(=O)(=O)/N=C2\C=C(Nc3ccc(C(=O)O)cc3)C(=O)c3ccccc32)c(C)c1 | 89µM* | 14µM* | 22µM* | 11µM* | 89µM* | 67* | 17* | 22µM* | ? | 15µM*
Cc1c(F)cccc1Cn1cnc2c(cnn2C(C)(C)C)c1=O | . | -9% | . | . | -6% | . | . | . | . | .
CCCOC(C(=O)OC1CCN(C)CC1)(c1ccccc1)c1ccccc1 | . | . | . | . | 0%[19.4 µM] | . | . | . | . | .
Cc1nc2ccc(C(=O)O)cc2c2c1CC(C)S2 (centres undefined) | 32µM* | 5µM* | 22µM* | 2.5µM* | 32µM* | 19* | 9.5* | 19µM* | -18% | ?
COc1cc(/C=C2\C(=O)N(c3ccc(NC(C)=O)cc3)N=C2c2ccccc2)ccc1O | -13% | ? | 49% | 10% | -10% | . | . | . | . | .
CCCCCCNC(=O)c1cc(-c2ccco2)nc2ccccc12 | 40µM* | ? | 7.9µM* | 13µM* | 50µM* | 27* | 30* | ? | -23% | 17µM*
O=C1CC(c2ccc(O)c(O)c2)Oc2c1ccc(O)c2O (centres undefined) | 3.2µM* | 1.6µM* | 0.4µM* | 0.79µM* | 1.8µM* | 3.4* | 3.4* | 1.1µM* | ? | 0.96µM* | PGK validate=0.92µM*
COc1cc(O)c(C(C)=O)c(OC)c1 | 3% | 20% | . | -4% | 7% | . | . | . | . | .
Cc1cc(Oc2ccc(Cl)cc2Cl)nc(C#N)n1 | . | -8% | . | . | -10% | . | . | . | . | .
CC(=O)Nc1ccc(C(=O)OCC(=O)N2CCCC2=O)cc1 | -25% | 40% | . | -15% | -1% | . | . | . | . | .
NS(=O)(=O)c1cc(C(=O)NC2CCSc3ccccc32)ccc1Cl (centres undefined) | 0.84µM* | 1.3µM* | 0.32µM* | -100% | 0.79µM* | 0.6* | 0.6* | 0.54µM* | -21% | 0.27µM* | PGK validate=0.15µM*;Pol kappa inh-2=0.27*
CC1=Nc2ccccc2/C1=C\c1nc(-c2ccc(F)cc2)oc1O | ? | ? | 35µM* | ? | ? | ? | 34* | 19µM* | 106% | 19µM*
Cc1cc(C(=O)COC(=O)c2ccc([N+](=O)[O-])o2)c(C)n1CC1CCCO1 (centres undefined) | 7% | ? | ? | -29% | -31% | . | . | . | . | .
CCC(C)NC(=O)c1cccc(NC(=O)c2nsc3ccccc23)c1 (centres undefined) | . | 11% | 1% | -13% | -2%[60.1 µM] | . | . | . | . | .
CCCC(=O)NC1=C(Cl)C(=O)c2ccccc2C1=O | 25µM* | 6.3µM* | . | ? | -6% | 67* | . | -17% | 4.8µM* | 24µM*

Source: PubChem BioAssay (National Center for Advancing Translational Sciences (NCATS))
